Bioassay records (PubChem BioAssay)
hNpr1 antagonist: antagonists of human natriuretic peptide receptor Npr1; Potency, µM (highest dose often 46.3 µM), inactives show top-dose activity change, negative = inhibition, actives largely listed as inhibitors; P16066; 1.6% of 76,000 active; HEK293 hNpr1 GloSensor cGMP, ANP-stimulated luminescence; calls by dose curve; also: nearly all actives have a fitted effect of over 60% in size
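Compound pre-incubated 30 min at room temperature on GloSensor-loaded HEK293 cells stably carrying hNpr1 and the pGS-40F cGMP biosensor. Stimulation uses hNppA at 0.1 nM final; luminescence is taken at baseline and 20 min post-agonist.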
NIH3T3 tox: kills NIH 3T3 cells; 4.3% of 94,000 active; NIH 3T3 viability, CellTiter-Glo ATP luminescence, 48-72 h; Potency, µM (doses to about 96.7 µM), for inactives: top-dose activity change, negative = cytotoxicity, hits mostly inhibitors; AID 1345082; also: nearly all actives have a fitted effect of over 55% in size
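Mouse fibroblast NIH 3T3 cells, 400 per well, received compound via pintool and were incubated for 48 or 72 hr prior to CellTiter-Glo ATP luminescence measurement.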
Luciferase inh: blocks purified firefly luciferase enzyme activity; AID 1347043; purified P. pyralis luciferase, luminescence, biochemical; Potency, µM (highest dose often 115 µM), hits mostly inhibitors; 2.5% of 76,000 active; P08659; also: nearly all actives have a fitted effect of over 65% in size
Target sequence (P08659 whole entry, looked up): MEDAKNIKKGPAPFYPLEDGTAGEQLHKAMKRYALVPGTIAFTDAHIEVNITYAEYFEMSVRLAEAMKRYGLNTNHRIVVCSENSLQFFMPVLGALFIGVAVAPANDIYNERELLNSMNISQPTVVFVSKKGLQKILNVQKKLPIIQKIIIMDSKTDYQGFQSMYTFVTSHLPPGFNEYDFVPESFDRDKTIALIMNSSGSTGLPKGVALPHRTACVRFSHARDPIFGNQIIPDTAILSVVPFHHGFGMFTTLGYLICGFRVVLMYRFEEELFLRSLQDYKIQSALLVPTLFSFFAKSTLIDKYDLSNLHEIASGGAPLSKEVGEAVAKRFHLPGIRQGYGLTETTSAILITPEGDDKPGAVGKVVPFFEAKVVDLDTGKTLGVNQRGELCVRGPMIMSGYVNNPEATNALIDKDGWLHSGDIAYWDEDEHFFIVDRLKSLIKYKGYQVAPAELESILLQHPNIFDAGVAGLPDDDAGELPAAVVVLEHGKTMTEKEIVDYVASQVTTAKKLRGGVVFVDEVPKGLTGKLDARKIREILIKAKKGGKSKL
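Luminescence read by CCD imaging after purified firefly luciferase (10nM final) was added to substrate buffer holding 10uM D-luciferin and 10uM ATP, pH 7.5, pre-dosed with compound.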
GPT2 inh: GPT2 alanine aminotransferase inhibition | 0.25% of 100,000 active | Potency, µM (doses to about 57.7 µM), for inactives: at the highest dose activity change, negative = inhibition, most hits filed as inhibitors | Recombinant GPT2, coupled pyruvate oxidase/HRP Amplex Red fluorescence | AID 1671188 | Q8TD30; also: nearly all actives have a fitted effect of over 60% in size
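Inhibition is scored from Amplex Red fluorescence generated when pyruvate oxidase and HRP act on pyruvate released by GPT2. Reactions contain 10ng/uL enzyme, 250uM a-KG and 2mM L-alanine and run 30 min at room temperature.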
HEK cytotox: cytotoxic compounds in HEK 293 cells | HEK 293 viability, ATP luminescence (CellTiter-Glo), 48-72 h | Potency, µM (series often up to 115 µM), inactives show at the top dose activity change, negative = cytotoxicity, most hits filed as inhibitors | 6.6% of 94,000 active | AID 1345083; also: nearly all actives have a fitted effect of over 60% in size
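ATP-coupled CellTiter-Glo luminescence served as viability read-out, recorded 10 min after reagent addition at room temperature. HEK 293 cells, 250 cells/well, had been incubated with pintool-transferred compound for 48 or 72 hr at 37 degree Celsius.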
Active calls of the source: *; i = inactive; ? = inconclusive; / = no result shown; [ ] = dose if it differs, or a comment. Shown are actives, neighbours in structure and some others; about 10% of the full set was active somewhere. Unless noted, calls follow the shape of the dose curve; as a rule, active = well fitted curve in the direction sought with a large enough effect; inconclusive = small, poorly fitted or top-dose-only effect, or another doubt; inactive = no such curve, though single readings can be large; an effect the other way counts as inactive or inconclusive. % is scaled to controls: 0 for no effect and ±100 for the full control effect; potency is read from the fitted curve at half-maximal effect.

SMILES	hNpr1 antagonist	NIH3T3 tox	Luciferase inh	GPT2 inh	HEK cytotox
COc1ccc(CCNC(=O)c2cc(-c3ccccc3F)nc3c2cnn3C)cc1	/	?	/	/	35µM*
COc1ccc(CN2CCCC23Cc2ccccc2N([S+](C)(=O)[O-])C3)cc1 (centres undefined)	/	-10%	/	-1%	?
Cc1noc(C)c1-c1cc2c(c(-c3cccc(OC(C)C)c3)c1)C(=O)N(C)C2	1.8µM*	?	i	3%[88.5 µM]	?
COc1ccc(-n2cc(CN3CCC(O)CC3)c(-c3cccc(F)c3)n2)cc1	-1%	79µM*	40µM*	-24%	?
Fc1ccc(CN2CCNc3cnc(-c4ccccc4)cc3C2)cc1F	-2%[70.6 µM]	79µM*	i	-3%[88.5 µM]	?
Cc1ccc(-c2cc(N3CCCN(C(=O)c4cccc(N(C)C)c4)CC3)n[nH]2)cc1C	?	40µM*	?	?	?
O=C(C1CCCN1c1nccc(Nc2ccccc2F)n1)N1CCC(c2ccccc2)CC1 (centres undefined)	/	?	/	i	?
CCOc1ccccc1C(=O)N1CCC[C@H]1c1nc(-c2ccc(F)cc2)no1	-1%	?	i	i	35µM*
Cc1noc(C)c1[S+](=O)([O-])NC1CCN(c2nccc(Nc3ccccc3F)n2)CC1	/	?	/	i	?
CCCc1nnc(C[C@@H]2C[C@@H](C(C)C)[C@H](CN3CC[C@H](NC(C)=O)C3)C=C2C)o1	-2%[70.6 µM]	-14%[138 µM]	i	4%[88.5 µM]	?
COCCNC(=O)c1nc(-c2ccc(OC)cc2)c2ccccn12	/	?	/	i	?
O=C1CCn2nnc(CNc3cccc(C(F)(F)F)c3)c2CN1Cc1ccccc1	-2%[70.6 µM]	?	i	-7%[88.5 µM]	?
CCN(Cc1ccncc1)C(=O)c1cc(-c2cnn(CC)c2)nc2cc(C)ccc12	-11%	2.8µM*	?	1%	?
O=C(NCc1ccccc1F)c1ccc2nc(-c3cccnc3)oc2c1	/	-15%	/	i	?
O=C(NC1CCCC1)C1c2ccccc2C(=O)N(C2CCCC2)C12CCCCC2 (centres undefined)	6%	-6%	i	-4%	-10%
CN1CCN(c2ccc(OC(F)(F)F)c(Nc3ncc4c(n3)-c3c(c(C(N)=O)nn3CCO)CC4)c2)CC1	/	/	/	i	/
CCOc1ccc(C(=O)NC2CCCN(c3cc(-c4ccc(OC)cc4)[nH]n3)C2)cc1 (centres undefined)	-3%	-22%	?	-8%	?
CC(=O)NC1(C)CN(c2ccc(OC(F)(F)F)cc2)C1	-13%[70.6 µM]	?	i	-9%[88.5 µM]	?
OC[C@@H]1CN(Cc2ccccc2F)C[C@H]1c1nc(-c2ccncc2)no1	-25%	-26%	i	-4%	?
COCCc1noc(-c2nc(-c3ccc4c(c3)OCO4)no2)n1	-17%	-4%	18µM*	i	?
COc1ccc(NC(=O)c2cc(-c3ccc[nH]3)n[nH]2)c(OC)c1	-17%	-25%	20µM*	5%	?
C=CCOc1cc(C)c2c(c1C)[C@H](O)C([C@H](C)C(=O)N(C)Cc1ccccc1)CC2 (some centres undefined)	-5%[70.6 µM]	71µM*	i	-4%[88.5 µM]	?
COCCCn1c(=O)c(C(=O)N2CCC(Cc3ccccc3)CC2)nc2cccnc21	/	-25%	/	i	?
Cc1ccc(SC2CCN(C(=O)c3cn(CCc4ccccc4)nn3)CC2)cc1	-2%	?	i	-2%	89µM*
O=C(NCC1CCCCCC1)[C@@H]1CCCN1c1nccc(Nc2ccccc2Cl)n1	/	32µM*	/	i	25µM*
SMILES	hNpr1 antagonist	NIH3T3 tox	Luciferase inh	GPT2 inh	HEK cytotox
CC1=C[C@@H](CNC2CCOCC2)[C@H](C(C)C)C[C@H]1Cc1nc2ccc(Cl)cc2[nH]1	-4%[70.6 µM]	100µM*	i	?	?
O=c1[nH]c(C2CCCN(Cc3cccc(-c4ccc(F)cc4F)c3)C2)nc2ccc(F)cc12 (centres undefined)	?	?	i	0%	40µM*
COc1cc(C)c2c(c1C)C[C@H]([C@H](C)C(=O)NC1CCCC1)CC2	?	?	i	-9%[88.5 µM]	40µM*
COc1ccc(-c2cc(N3CCCC(NC(=O)c4ccc(OC)c(F)c4)C3)n[nH]2)cc1 (centres undefined)	-13%	?	?	?	40µM*
O=C(C1CC1)N1CCC2(CC1)CCN(Cc1cccs1)c1ccccc1O2	2%	?	i	i	35µM*
O=C(NCc1ccccn1)c1cccc2c1CCN2C(=O)C1CC1	-2%	?	i	-6%	3%
Cc1ccc(NC(=O)N2CCc3c(C(=O)NC(C)C)cccc32)cc1	0.56µM*	?	0.32µM*	i	?
O=[S+]1([O-])NCC2(CCCN(Cc3ccc(OC(F)(F)F)cc3)C2)Nc2ccccc21 (centres undefined)	-25%	45µM*	i	-13%	?
Cn1ncc2c(C(=O)NCC3CCCCC3)cc(-c3ccccc3F)nc21	/	-22%	/	/	?
Cc1ccc(C)c(NC(=O)CN2C(=O)NC(c3ccccc3Cl)C3=C2COC3=O)c1 (centres undefined)	1%	-2%	i	i	-15%
Cc1noc2c(NC3CCN(C)CC3)cc(-c3ccccn3)nc12	-1%[70.6 µM]	?	i	i	112µM*
COc1cccc(CN2C(=O)CCCCC2C(=O)N2CCc3ccccc3C2)c1 (centres undefined)	-1%	-21%	i	i	?
COc1ccc(-c2[nH]nc3ncc(-c4ccccc4F)nc23)c(C)c1	-13%[70.6 µM]	50µM*	i	1%[88.5 µM]	63µM*
COc1ccc(C(=O)N2CCC(C(=O)N3CCC(N4Cc5ccccc5C4=O)CC3)CC2)cc1	/	-29%	/	-12%	-39%
COCCn1c(=O)c2c(n1Cc1ccccc1)CN(C(=O)c1cc3ccccc3n1C)CC2	-1%	28µM*	i	i	-11%
O=C(Nc1ccc(Cl)cc1)NC1CCN(c2nccc(Nc3ccccc3Cl)n2)CC1	/	?	/	-1%	?
Cc1cnc(CCNS(=O)(=O)c2ccccc2)n1CC1CC1	0%	-6%	i	i	-7%
COc1ccc(CN2Cc3[nH]nc(-c4cccnc4OC)c3CC2=O)cc1	1%[70.6 µM]	?	i	i	71µM*
CC(C)c1ccc(NC(=O)CN2C(=O)NC(c3ccccc3Cl)C3=C2COC3=O)cc1 (centres undefined)	-12%	?	?	i	?
